In the library only some 19% were active in any assay of this set; here they are far more common.
DT40 TDP1 CPT – growth inhibition of DT40 Tdp1-/-;hTDP1 cells with camptothecin (screen for TDP1 inhibitors); chicken DT40 Tdp1-/-;hTDP1 cells + 20 nM CPT, ATP luminescence, 48 h; Potency, µM (top dose mostly 46.2 µM), inactives show at the top dose activity change, negative = growth inhibition, usual class: inhibitors; actives 12% (n = 420,000); AID 686979; also: nearly all actives have a fitted effect of over 55% in size
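Cell growth measured by CellTiter-Glo luminescence after a minimum 48 h, 37 C compound exposure with 20 nM CPT in Tdp1-knockout DT40 cells stably expressing hTDP1, seeded 400/well; qHTS titration format.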
KB-3-1 tox – kills parental KB-3-1 adenocarcinoma cells | KB-3-1 viability, CellTiter-Glo ATP luminescence, 72 h | Potency, µM (top dose mostly 46.1 µM), most hits filed as cytotoxic | actives 1.4% (n = 400,000) | AID 1347075; also: nearly all actives have a fitted effect of over 60% in size
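Parental KB-3-1 adenocarcinoma cells in phenol-red-free DMEM with 10% FBS were pin-treated with compounds at several concentrations, incubated 72 h at 37 °C, and viability read by CellTiter-Glo luminescence; concentration-effect curves were fitted after normalization.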
HT1080NT lethal – kills 2HG-producing HT-1080-NT fibrosarcoma cells; HT-1080-NT fibrosarcoma viability, CellTiter-Glo ATP luminescence, 48 h; Potency, µM (titrated, usually from 46.1 µM), without a hit: top-dose activity, negative = less viability, hits mostly cytotoxic; actives 1.6% (n = 360,000);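 also: NT is the 2HG producing partner of a matched IDH1 knockdown line; 0% = DMSO-treated cells and -100% = media-only wells without cells; nearly all actives have a fitted effect of over 55% in size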
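Compounds were tested in concentration-response format on HT-1080-NT cells for 48 hours at 37 degrees C. Cell viability came from CellTiter-Glo luminescence; curves were classified by r2, response magnitude and activity.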
HT1080 IDH1KD tx – kills HT-1080 cells with IDH1 knockdown. HT-1080 IDH1 knockdown viability, ATP luminescence, 48 h. Potency, µM (doses to about 46.1 µM), inactives show at the highest dose activity, negative = toxicity, most hits filed as cytotoxic. actives 2% (n = 360,000);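 also: 0% = DMSO wells and -100% = cell-free medium wells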
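After a 2 h attachment period, IDH1KD HT-1080 cells took pin-transferred compound for 48 h at 37 °C; ATP-based luminescence after 10 min room-temperature reagent incubation reported viability.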
TDP1 cell noCPT – qHTS for Inhibitors of human tyrosyl-DNA phosphodiesterase 1 (TDP1): qHTS in cells in absence of CPT; DT40 Tdp1-/- hTDP1 cells, no CPT, ATP luminescence, 48 h; Potency, µM (series often up to 46.2 µM), for the others: top-dose activity change, negative = growth inhibition, actives largely listed as inhibitors; actives 15% (n = 420,000); AID 686978, 2013; also: nearly all actives have a fitted effect of over 55% in size
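Cells were dispensed at 400 per well, compounds added by pin tool, plates incubated ≥48 hr at 37 °C, then CellTiter-Glo added for 30 min at room temperature before luminescence reading. Line: DT40 Tdp1-/- complemented with hTDP1; camptothecin omitted.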
KB-V1 cytotox – KB-V1 MDR subline cytotoxicity | KB-V1 MDR cells viability, CellTiter-Glo, 72 h | actives 3.4% (n = 400,000) | AID 1347076 | Potency, µM (series often up to 46.1 µM), hits mostly cytotoxic; also: nearly all actives have a fitted effect of over 60% in size
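Luminescent ATP read-out (CellTiter-Glo, 10 min) measures survival of drug-selected KB-V1 MDR cells after 72 h, 37 degrees C compound exposure. Medium: phenol-red-free DMEM, 10% FBS. Values from fitted concentration-response curves.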
Numbers without * were called inactive; i = inactive; ? = inconclusive; . = no result given; [ ] = another dose, or the depositor's remark. Calls follow the shape of the dose curve; as a rule, active = well fitted curve in the direction sought with a large enough effect; inconclusive = small, poorly fitted or top-dose-only effect, or another doubt; inactive = no such curve, though single readings can be large; an effect the other way counts as inactive or inconclusive. Unless noted, % is scaled to controls: 0 for no effect and ±100 for the full control effect; potency is read from the fitted curve at half-maximal effect.

SMILES	DT40 TDP1 CPT	KB-3-1 tox	HT1080NT lethal	HT1080 IDH1KD tx	TDP1 cell noCPT	KB-V1 cytotox
Cn1c2ccccc2c(=O)c2c(=O)n(C3CCCCCC3)c(C3CCCCC3)nc21	14.6µM*	?	0.5%	3.6%	13µM*	?
COc1ccc2c(c1)NC(c1cccnc1)=NC(c1ccc(F)cc1)=N2	14.6µM*	i	.	.	9.2µM*	i
Cc1ccc(C)c(NC(=O)c2ccccc2NS(=O)(=O)c2cc([N+](=O)[O-])ccc2C)c1	3.26µM*	20.6µM*	10.3µM*	13µM*	4.11µM*	i
COc1ncc2nc(CCc3ccccc3)c(=O)n(Cc3ccc(F)cc3)c2n1	?	.	.	.	23.1µM*	.
CCOc1ccc(S(=O)(=O)NCCC(=O)Nc2cccc(C(=O)OC)c2)cc1	-0.2%	i	-3.1%	-6.9%	-21.7%	?
COc1cccc(CNC(=O)c2cc3c(=O)oc4ccc(C)cc4c3s2)c1	?	i	.	.	20.6µM*	i
COc1cc(/C=C/C(=O)OCC(=O)NC(=O)C2COc3ccccc3O2)ccc1OC(F)F (stereo unspecified)	-3.9%	i	5.1%	14.2%	14.2%	?
COc1ccccc1C(=O)NC(CCSC)C(=O)NCC(c1ccco1)N(C)C (stereo unspecified)	0.1%	i	-0.7%	-1.3%	-18.5%	18.4µM*
COc1cc(C(CC(=O)Nc2cc(C)ccc2C)N2Cc3ccccc3C2=O)cc(OC)c1OC (stereo unspecified)	-16.7%	i	.	.	?	i
Cn1cccc1C(=O)N1CCC2(CCN(Cc3nccs3)CC2)CC1	-1.5%	.	.	.	-19.5%	.
NC1=NC(=Nc2cccc(S(N)(=O)=O)c2)c2ccccc21	-17.8%	i	-7.9%	-1.0%	-15.3%	i
COc1cccc(CN(C)C(=O)c2cccc(S(=O)(=O)Nc3cccc(C)c3)c2)c1OC	23.1µM*	i	-2.0%	-17.5%	16.4µM*	i
Cc1ccc(S(=O)(=O)NCc2ccccc2)cc1C(=O)NCc1ccncc1	4.8%	i	4.2%	5.6%	-6.5%	i
Nc1c(N(CCC2=CCCCC2)C(=O)COc2ccc(F)cc2)c(=O)[nH]c(=O)n1Cc1ccccc1	?	?	?	?	?	i
CN(c1ccccc1C(=O)O)S(C)(=O)=O	9.7%	i	2.1%	15.8%	-7.1%	i
COc1cccc(NC(=S)N2CCN(c3ccc([N+](=O)[O-])cc3)CC2)c1	6.51µM*	i	0.7%	2.1%	10.3µM*	i
CCOCCNC(=O)c1ccccc1C(=O)NCCOCC	-0.6%	i	18.0%	6.4%	0.2%	i
C/C(=N\NC(=O)CSCc1ccccc1Cl)c1cc(O)ccc1O	6.51µM*	i	-17.4%	-17.5%	5.17µM*	i
O=C(COc1ccccc1C(=O)c1cnn(-c2ccccc2)c1)Nc1ccccc1	?	i	?	?	14.6µM*	?
COc1cccc(S(=O)(=O)NCc2ccc(C(=O)N3CCN(C)CC3)cc2)c1	-0.5%	i	-1.7%	-2.2%	9.0%	i
COc1cccc(NC(=O)CN(C)CC(=O)Nc2ccc3c(c2)OCO3)c1	9.8%	i	-0.8%	-18.8%	2.4%	i
Cc1cc2nc(NCCCO)n(CC(=O)c3cc(C(C)(C)C)c(O)c(C(C)(C)C)c3)c2cc1C	16.4µM*	?	-3.4%	-7.7%	23.1µM*	i
O=C(N/N=C/c1ccccn1)C1CC1	1.2%	i	3.2%	7.2%	-13.0%	i
C1=C(c2ccc3c(c2)CN(Cc2cccn2-c2ncccn2)CCO3)Cc2ccccc21	?	.	.	.	-0.2%	.
CCOC(=O)c1ccc(S(=O)(=O)Nc2ccccc2-c2nnn(CC)n2)cc1	14.6µM*	i	4.7%	4.4%	9.2µM*	16.4µM*
SMILES	DT40 TDP1 CPT	KB-3-1 tox	HT1080NT lethal	HT1080 IDH1KD tx	TDP1 cell noCPT	KB-V1 cytotox
CNC[C@H](CC1CCCCC1)NC[C@H](Cc1ccccc1)NCCC12CC3CC(CC(C3)C1)C2	7.31µM*	?	20.6µM*	?	13µM*	18.4µM*
Cc1cccc(N2CCN(Cc3cn(C)nc3-c3ccccc3F)CC2)n1	1.84µM*	5.8µM*	?	1.84µM*	2.59µM*	?
CN(C(=O)c1ccc(NC(=O)Cc2ccc(NC(=O)C3CCN(C(=O)CCc4ccccc4)CC3)cc2)cc1)C1CCCC1	23.1µM*	i	-0.7%	-5.5%	20.6µM*	i
COc1ccccc1CNC(=O)COc1ccccc1C(=O)c1cnn(-c2ccccc2)c1	23.1µM*	i	-5.0%[9.24 µM]	-1.0%	?	i
CC(=O)c1ccc2c(c1)N(C)c1ccccc1S2	-19.8%	?	0.3%	-9.7%	?	23.1µM*
COCCNC(=O)c1ccc2c(c1)ncn2-c1cc(C)ccc1OC	-24.8%	i	.	.	-11.7%	i
CCOc1ccc(S(=O)(=O)NCc2cccnc2)cc1C	1.6%	i	17.0%	3.6%	-7.1%	i
